Records with an inconclusive call do not appear. Where a call stands in place of a potency, no number is given. A number with no mark means an inactive call. Calls of active or inactive are those of the source. The call rests on the fitted dose curve.
biological target: Nucleoprotein (Lymphocytic choriomeningitis virus (strain Armstrong)) (UniProt P09992); assay: qHTS for Inhibitors of the Functional Ribonucleoprotein Complex (vRNP) of Lymphocytic Choriomeningitis Arenaviruses (LCMV): LCMV Primary Screen - GLuc reporter signal (AID 1347086); settings: LCMV minigenome vRNP cell assay, Gaussia luciferase reporter; series mostly up to 57.5 µM; further: nearly all actives have a fitted effect of over 70% in size
Sequence (P09992 whole entry, looked up): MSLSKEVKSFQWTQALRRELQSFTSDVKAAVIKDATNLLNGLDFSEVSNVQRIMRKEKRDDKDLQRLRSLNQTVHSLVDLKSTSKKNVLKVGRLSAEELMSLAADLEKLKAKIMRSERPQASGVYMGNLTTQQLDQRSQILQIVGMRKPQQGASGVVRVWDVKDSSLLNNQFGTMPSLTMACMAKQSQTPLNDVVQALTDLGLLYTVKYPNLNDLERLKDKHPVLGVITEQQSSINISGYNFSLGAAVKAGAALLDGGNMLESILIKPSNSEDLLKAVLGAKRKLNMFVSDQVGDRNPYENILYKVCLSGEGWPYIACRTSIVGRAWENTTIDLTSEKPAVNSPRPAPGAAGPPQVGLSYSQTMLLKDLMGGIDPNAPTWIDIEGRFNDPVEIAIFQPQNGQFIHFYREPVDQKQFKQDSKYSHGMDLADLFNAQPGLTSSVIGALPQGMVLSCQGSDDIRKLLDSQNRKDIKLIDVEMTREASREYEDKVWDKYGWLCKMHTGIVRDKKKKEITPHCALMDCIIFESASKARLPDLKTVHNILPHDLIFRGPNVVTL
Potency means the concentration at half of the fitted maximal effect.

Row | Structure (SMILES) | Potency | activity change, negative = inhibition
1 | CC(=O)c1ccc(S(=O)(=O)NC(=O)NC2CCCCC2)cc1 | inactive | –
2 | Cc1ccc(Nc2nccc(N(C)c3ccc4c(C)n(C)nc4c3)n2)cc1S(N)(=O)=O | inactive | –
3 | COc1ccc(-c2ccc3cc(C(=O)O)ccc3c2)cc1C12CC3CC(CC(C3)C1)C2 | inactive | –
4 | Nc1ccc(/C=C/c2ccc(N)cc2S(=O)(=O)O)c(S(=O)(=O)O)c1 | – | 15.6% [at 0.757 µM]
5 | Nc1ccc(C(=O)O)c(O)c1 | inactive | –
6 | C[C@@H]1O[C@@H](O[C@H]2CC[C@@]3(C)[C@H](CC[C@@H]4[C@H]3C[C@@H](O)[C@]3(C)[C@@H](C5=CC(=O)OC5)CC[C@]43O)C2)C[C@H](O)[C@@H]1O[C@H]1C[C@H](O)[C@H](O[C@H]2C[C@H](O)[C@@H](O)[C@@H](C)O2)[C@H](C)O1 (stereo in doubt) | 444 nM (active) | –
7 | CCC(Cc1c(I)cc(I)c(N)c1I)C(=O)O (centres undefined) | inactive | –
8 | Cc1ccc(-c2ccccc2C#N)cc1 | inactive | –
9 | C/C(=N\O)c1ccc(OCC(=O)N2CCCCC2)cc1 | inactive | –
10 | COc1ccc(-c2cc(=O)c3c(O)cc(O[C@@H]4O[C@H](CO[C@@H]5O[C@@H](C)[C@H](O)[C@@H](O)[C@H]5O)[C@@H](O)[C@H](O)[C@H]4O)cc3o2)cc1O | inactive | –
11 | Clc1ccc2c(c1)Nc1ccccc1S2 | inactive | –
12 | NS(=O)(=O)c1ccc(NC(=O)CCC(=O)O)cc1 | inactive | –
13 | CC(C)CCCC(C)NCCC(C)C (centres undefined) | inactive | –
14 | CNNCc1ccc(C(=O)NC(C)C)cc1 | inactive | –
15 | CC(C)(C)c1ccc(O)cc1 | inactive | –
16 | CCN[C@H]1CN(CCCOC)S(=O)(=O)c2sc(S(N)(=O)=O)cc21 | inactive | –
17 | C1COC(NC(C2CC2)C2CC2)=N1 | inactive | –
18 | CCCNC(C)C(=O)Nc1ccccc1C (centres undefined) | inactive | –
19 | Cc1nc2ccccn2c(=O)c1CCN1CCC(C(=O)c2ccc(F)cc2)CC1 | inactive | –
20 | CCOC(=O)c1ccc(O)c(O)c1 | inactive | –

Row | Structure (SMILES) | Potency | activity change, negative = inhibition
21 | CC1CCN(CCCC(=O)c2ccc(F)cc2)CC1 | inactive | –
22 | CC(C)C(=O)c1c(C(C)C)nn2ccccc12 | inactive | –
23 | C[C@@H](CN1CC(=O)NC(=O)C1)N1CC(=O)NC(=O)C1 | inactive | –
24 | O=C(CN1CCNCC1)NC1CCCCC1 | inactive | –
25 | CC[N+](CC)(CC)CCOc1cccc(OCC[N+](CC)(CC)CC)c1OCC[N+](CC)(CC)CC | inactive | –
26 | CN1C[C@@H]2C[C@H]1CN2c1cc2c(cc1F)c(=O)c(C(=O)O)cn2C1CC1 | inactive | –
27 | NS(=O)(=O)c1cc2c(cc1C(F)(F)F)NC(Cc1ccccc1)NS2(=O)=O (centres undefined) | inactive | –
28 | Cc1c(NC(C)C)c(=O)n(-c2ccccc2)n1C | inactive | –
29 | CCCCC(=O)OCC(=O)[C@H]1[C@H](C)C[C@H]2[C@@H]3C[C@H](F)C4=CC(=O)C=C[C@]4(C)[C@@]3(F)[C@@H](O)C[C@@]21C | inactive | –
30 | CCOCCn1c(C2CCN(CCc3ccc(C(C)(C)C(=O)O)cc3)CC2)nc2ccccc21 | inactive | –
31 | CC1(C)O[C@H]2CC(=O)OC[C@]23[C@H]2CC[C@@]4(C)[C@H](c5ccoc5)OC(=O)[C@H]5O[C@]54[C@]2(C)C(=O)C[C@@H]13 | inactive | –
32 | CC1(C)O[C@@H]2C[C@H]3[C@@H]4CCC5=CC(=O)C=C[C@]5(C)[C@@H]4[C@@H](O)C[C@]3(C)[C@]2(C(=O)CO)O1 | inactive | –
33 | NCCCC[C@H](N[C@@H](CCc1ccccc1)C(=O)O)C(=O)N1CCC[C@H]1C(=O)O | inactive | –
34 | CC(C)(C)NCC(O)COc1cccc2c1C[C@H](O)[C@H](O)C2 (some centres undefined) | inactive | –
35 | O=C(CCCl)NCCc1ccccc1 | inactive | –
36 | COc1ccc(Cc2cnc(N)nc2N)cc1OC | inactive | –
37 | CCCC(O)C(CC)CO (centres undefined) | inactive | –
38 | CC(C)Cc1ccc(CC(=O)O)cc1 | inactive | –
39 | COc1ccc(C2CNC(=O)C2)cc1OC1CCCC1 (centres undefined) | inactive | –
